From PubChem BioAssay
ALDH1A1 inh: inhibitors of human aldehyde dehydrogenase 1A1; P00352; Purified ALDH1A1, NADH fluorescence, propionaldehyde substrate; Potency, µM (top dose mostly 75.3 µM), without a hit: at the top dose activity, negative = inhibition, hits mostly inhibitors; hit rate 7.3% among 220,000; AID 1030; active means well fitted inhibition curve with a large enough effect, not every such curve was filed as active; inconclusive means small, poorly fitted or top-dose-only effect, or another doubt; inactive means no such curve, though single readings can be large or run the other way;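 further: potency means the concentration at half of the fitted maximal effect; plate controls were no enzyme wells and a reference inhibitor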
HPGD block: inhibitors of human 15-hydroxyprostaglandin dehydrogenase (HPGD); purified HPGD, NADH fluorescence kinetic, PGE2 substrate; Potency, µM, for inactives: at the highest dose activity change, negative = inhibition, actives largely listed as inhibitors; P15428; hit rate 4.3% among 150,000; active means well fitted inhibition curve with a large enough effect, not every such curve was filed as active; inconclusive means small, poorly fitted or top-dose-only effect, or another doubt; inactive means no such curve, though single readings can be large or run the other way; further: potency means the concentration at half of the fitted maximal effect; on the % scale 0 is the no-effect control and ±100 the full control effect
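NADH formation kinetics: reaction with 30 uM PGE2 and 1 mM NAD+ (final), 20 nM enzyme, Tris-HCl pH 8 with Tween 20, after 15 min compound preincubation at room temperature. Fluorescence change, last versus first of five reads.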
HTT ATP protect: cytoprotection in Huntington HTT-Q103 PC12 cell model; Potency, µM (top dose mostly 56.4 µM), for inactives: cytoprotection (ATP increase), most hits filed as activators; PC12 HTT-Q103 induced, cytoprotection, ATP luminescence, 40 h; hit rate 0.14% among 230,000; further: potency means the concentration at half of the fitted maximal effect; % of control where 0% means no effect; nearly all actives have a fitted effect of over 45% in size
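ATP quantification (ATPlite) reports survival of PC12 cells in which tebufenozide, 100 nM final, switches on Htt exon 1 with 103 glutamines linked to GFP; compounds are titrated.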
CBFb RUNX1 block: CBF-beta/RUNX1 interaction disruption; Q01196+Q13951; AlphaScreen CBFb-His/RUNX1-biotin binding, biochemical; Potency, µM (highest dose often 59.8 µM), inactives show at the top dose activity, negative = inhibition, actives largely listed as inhibitors; 230,000 tested, under 10 active; further: % of control where 0% means no effect
Target sequence (Q01196 whole entry, looked up): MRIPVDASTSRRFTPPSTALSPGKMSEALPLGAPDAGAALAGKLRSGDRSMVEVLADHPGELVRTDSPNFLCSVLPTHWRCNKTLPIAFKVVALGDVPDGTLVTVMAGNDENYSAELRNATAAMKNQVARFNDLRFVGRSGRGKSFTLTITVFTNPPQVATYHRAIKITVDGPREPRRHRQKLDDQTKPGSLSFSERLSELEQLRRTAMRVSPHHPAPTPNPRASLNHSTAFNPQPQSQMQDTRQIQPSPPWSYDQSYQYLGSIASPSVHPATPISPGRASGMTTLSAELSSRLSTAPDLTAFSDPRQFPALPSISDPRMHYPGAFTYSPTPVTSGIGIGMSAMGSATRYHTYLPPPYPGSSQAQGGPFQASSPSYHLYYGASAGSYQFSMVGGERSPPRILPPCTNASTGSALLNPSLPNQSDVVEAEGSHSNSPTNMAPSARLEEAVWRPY
Target sequence (Q13951 whole entry, looked up): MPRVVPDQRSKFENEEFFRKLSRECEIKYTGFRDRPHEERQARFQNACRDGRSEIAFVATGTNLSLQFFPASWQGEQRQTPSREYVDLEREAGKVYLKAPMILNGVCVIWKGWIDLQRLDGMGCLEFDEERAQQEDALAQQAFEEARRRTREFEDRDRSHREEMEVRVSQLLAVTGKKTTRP
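Room-temperature protein-protein interaction test with 30 nM each of His-tagged CBF-beta and biotinylated RUNX1, 15 min with compound, then 90 min with nickel plus streptavidin beads. Signal read in AlphaScreen mode.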
HTT aggregate: reduces HttQ103-GFP aggregates in PC12 cells. PC12 HttQ103-GFP aggregates, Acumen cytometry, 40 h. Potency, µM (doses to about 46.1 µM), without a hit: top-dose activity change, negative = inhibition, actives largely listed as inhibitors. hit rate 1.1% among 220,000. AID 1688; further: potency means the concentration at half of the fitted maximal effect; on the % scale 0 is the no-effect control and ±100 the full control effect; nearly all actives have a fitted effect of over 60% in size
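PC12/HTTQ103-GFP, ecdysone-inducible; teb 100 nM; cpd qHTS titration; GFP aggregates read on laser cytometer, Ex 488/Em 500-530 nm.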
PNC assembly inh: inhibitors of perinucleolar compartment assembly. PC3M PTB-GFP, PNC prevalence imaging, 16 h; hits give low values. activity change (PNC), negative = inhibition, % at 10 µM. hit rate 3.1% among 140,000;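 active means readout at or below -70, meaning at least 70% loss of cells showing the perinucleolar compartment, a nuclear body marking cancer cells; inconclusive means readout between -30 and a set limit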;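 further: plate controls were DMSO wells for no effect and camptothecin positive control wells for full effect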
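PC3M cells stably expressing PTB-GFP, 750–1000 cells/well, treated 16 h at 37 °C with compound (23 nl of library stock), in duplicate. After paraformaldehyde fixation and Hoechst stain, imaged at 20x; PNC prevalence scored by image analysis.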
Active calls of the source: *; ? = inconclusive; . = no result shown; [ ] = remark or other dose. Only some compounds are listed: those with a hit (about 11% of all), similar ones and a draw of the others. Unless noted, the call rests on the fitted dose curve; in most records, active means well fitted curve in the direction sought with a large enough effect; inconclusive means small, poorly fitted or top-dose-only effect, or another doubt; inactive means no such curve, though single readings can be large; an effect the other way counts as inactive or inconclusive.

SMILES	ALDH1A1 inh	HPGD block	HTT ATP protect	CBFb RUNX1 block	HTT aggregate	PNC assembly inh
CN(C)CC(O)Cn1c2ccc(Br)cc2c2cc(Br)ccc21 (configuration not stated)	6%	.	-192%	13%	.	.
O=C(N/N=C\c1cn[nH]c1-c1ccccc1)c1ccc([N+](=O)[O-])cc1	-9%	-14%	.	-13%	-16%	13
Cc1cc(/C=N/n2cnnc2)c(C)n1-c1ccc(OCc2ccc(Cl)cc2Cl)cc1	?	?	-55%	-13%	6.3µM*	12
CC(C)(C)NC(=O)CSc1nsc(SCC(=O)NC(C)(C)C)c1C#N	6%	-13%	-4%	5%	-13%	25
COc1cccc(CNC(=O)CCl)c1	7.1µM*	-22%	27%[10 µM]	2%	?	?
Cc1cc(-n2c(C)cc(C(=O)CN3C(=O)NC4(CCCC4)C3=O)c2C)no1	3%	0%	0%[10 µM]	5%	6%	-117*
COc1ccc(NC(=S)N(CCN(C)C)C(C)c2ccco2)cc1Cl (configuration not stated)	-4%	-13%	16%[10 µM]	3%	19%	38
COc1cc(Sc2ccc(C)cc2)c(OC)cc1N	3.5µM*	28µM*	-40%	-28%	-1%	-22
CC(C)C[C@@H](CC(=O)N[C@@H](CCCN)CC(=O)N[C@@H]1CCCC[C@H]1C(=O)N[C@H](CC(=O)N[C@@H](CCC(=O)O)CC(=O)O)Cc1c[nH]c2ccccc12)NC(=O)[C@@H]1CNCC[C@H]1N	-7%	-7%	-9%	4%	.	.
COc1ccccc1CNc1cc(-c2ccccc2C(F)(F)F)ncn1	2%	.	-65%	.	.	.
COC(=O)c1cc(Cl)c(NC(=O)C(C)C)cc1OC	8%	.	-10%	1%	?	.
COc1ccc(CNc2cc(-c3ccoc3)ncn2)c(OC)c1	25µM*	.	-18%	.	.	.
O=C(NC(=S)NCCO)c1sc2ccccc2c1Cl	?	.	-44%	-2%	21%	.
O=S(=O)(Nc1cc(Sc2ncn[nH]2)c(O)c2ccccc12)c1ccccc1	14µM*	.	-209%	2%	4.5µM*	.
Cc1ccc(C2CN(C)C3(C(=O)Nc4ccccc43)C23COc2ccccc2C3=O)cc1 (configuration not stated)	-14%	-12%	-56%	-20%	-20%	46
O=C(CN1CCCc2ccccc21)N/N=C/c1c(O)ccc2ccccc12	-1%	?	-55%[10 µM]	?	10µM*	6
CCOC(=O)c1nnc(-c2ccc(C)cc2)nc1Oc1ccccc1Cl	-10%	-17%	.	6%	22µM*	-23
c1ccc(Nc2scc(-c3ccccc3)[n+]2Cc2ccco2)cc1	10µM*	.	-24%	-14%	-12%	.
CCOc1ccccc1-c1ccc(C(=O)O)s1	?	?	.	10%[89.1 µM]	.	.
CCOc1ccc(CN2CCN(CC(O)Cn3c4ccccc4c4ccccc43)CC2)cc1 (configuration not stated)	5%	-11%	.	-13%	?	20
COc1ccc(CN=CC2=C(O)CNC2=O)cc1	-6%	-6%	20%	-4%	9%	-8
c1ccc(CN=C2NN=C(c3cc4ccccc4o3)CS2)cc1	28µM*	16µM*	9%[0.074 µM]	?	7%	-11
O=C(COc1ccc(/C=N/NC(=O)c2cc3ccccc3o2)cc1Cl)Nc1ccccc1	?	?	-11%[10 µM]	6%	-9%	-119*
COc1ccc2c(c1)c1ccc3c(c1n2C)C(=O)C=CC3=O	0.28µM*	.	-16%[10 µM]	?	-20%[9.22 µM]	.
CC(C)CC(=O)NC(NC(=S)Nc1sc2c(c1C#N)CCCC2)C(Cl)(Cl)Cl (configuration not stated)	3.5µM*	14µM*	-70%	-9%	?	75
SMILES	ALDH1A1 inh	HPGD block	HTT ATP protect	CBFb RUNX1 block	HTT aggregate	PNC assembly inh
COC(C[C@H](O)C[C@@H](O)COCc1ccccc1)OC	.	.	10%[10 µM]	7%	40%[9.22 µM]	.
O=C(NCCc1ccccc1)c1ccc(NCC2CCCO2)c([N+](=O)[O-])c1 (configuration not stated)	?	.	-31%	?	-9%	.
N/C(=N\OC(=O)c1ccc(Cl)cc1Cl)c1ccc(Cl)cc1	11%	5µM*	-35%	1%	14%	20
CC(C(=O)Nc1cc([N+](=O)[O-])ccc1Cl)N1CCN(c2ccc(O)cc2)CC1 (configuration not stated)	7.1µM*	-5%	16%[1.9 µM]	.	32%	-85*
COc1ccc(O[C@H]2C=C[C@@H](c3ccccc3)O[C@@H]2COC(=O)CC/C(C)=N/O[C@@H](C)CN2CCCCc3nc(C)c(C)cc32)cc1	-12%	-17%	.	-14%	32%	-83*
COc1ccc(C(=O)Nc2ccccc2)cc1[N+](=O)[O-]	20µM*	-7%	-1%	1%[21.7 µM]	.	.
COC(=O)C1=C(C)Nc2[nH]c(=S)[nH]c(=O)c2C1c1ccc(O)cc1 (configuration not stated)	24µM*	.	1%[10 µM]	-4%	-10%[9.22 µM]	.
CCOC(=O)c1c(C)nc(C)c(C(=O)OCC)c1-c1ccccc1	?	?	-22%	12%	-16%	1
CCOC(=O)C1CCCN(C(=O)Nc2ccccc2)C1 (configuration not stated)	7%	-4%	.	2%	0.63µM*	-9
CC(C)N1C(=O)CC2(CC[N+](C)(CCOC(=O)C(c3ccccc3)c3ccccc3)CC2)C1=O (configuration not stated)	25µM*	?	-11%	2%	3%	-27
O=C(CSc1ccc2ccccc2c1)NCc1cccs1	?	7.9µM*	-6%[1.9 µM]	-4%	1%	-22
COC(=O)C1=C(O)/C(=C\c2ccc(CNS(=O)(=O)c3ccccc3)o2)N=C1C	32µM*	-23%	23%[10 µM]	16%	-5%	28
Cc1cc(/C=N/n2cnnc2)c(C)n1-c1ccc(OCc2ccc(F)cc2)cc1	?	?	-30%[10 µM]	-10%	7.1µM*	5
O=c1cc(O)c(Cl)c[nH]1	.	.	11%	.	22%	.
Cc1ccc(NC(=O)CCSc2nnnn2-c2ccc3c(c2)OCO3)cc1C	13µM*	-27%	5%[10 µM]	6%	14%	35
C/C=C/C(=O)[C@@H](C)[C@@H](/C=C/C[Si](C)(C)C)C(C)C	.	.	.	0%	.	.
O=C(O)[C@@H]1[C@@H](C(=O)NCc2ccccn2)[C@@H]2C=C[C@@H]1O2	-9%[13.5 µM]	-6%	-14%[10 µM]	.	.	.
O=[N+]([O-])c1ccc2c(c1Nc1ccccc1)=NC1(CCCCC1)N=2	-14%	-10%	-21%	-24%	?	-109*
O=C(COC(=O)CCCN1C(=O)c2cccc3cccc(c23)C1=O)Nc1cccc(C(F)(F)F)c1	?	?	-3%[10 µM]	-17%	21%	-106*
O=C(Nc1cccnc1)Nc1ccccc1Cl	-6%	-14%	0.79µM*	14%	.	40
O=C(NNc1nc2cc3c(cc2s1)OCCO3)c1ccc(F)cc1	0%	.	.	-19%	-26%	.
O=C(O)/C=C/C(=O)Nc1ccc(OCc2ccccc2)cc1	.	.	-26%[10 µM]	9%	-11%[9.22 µM]	.
